Measurements reported in PubChem BioAssay (EPA / NIEHS).
Active and inactive are the calls of the source. How the source made its calls: active means hit-call score of the fitted dose curve at least 0.9, where 1 is the maximum; inactive means score below 0.9.

Tests used:
Conditions in all cases: mRNA level, 48 h; actives raise or lower the signal
[1] = read-out: Cytochrome P450 (CYP24A1), CYP24A1 (gene 1591); assay: LTEA_HepaRG_CYP24A1: Life Technologies and Expression Analysis (LTEA) Assay for Cytochrome P450 (CYP24A1) using HepaRG (AID 2283478)
Outline: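 mRNA of CYP24A1 quantified by TaqMan qRT-PCR (ACTB/GAPDH/POLR2A normalization) after 48 h chemical exposure of HepaRG cells, top concentration 100 uM, half-log steps, 0.5% DMSO vehicle, duplicates. Curves fitted bidirectionally against DMSO baseline.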

[2] = read-out: Cytochrome P450 (CYP1A2), CYP1A2 (gene 1544); assay: LTEA_HepaRG_CYP1A2: Life Technologies and Expression Analysis (LTEA) Assay for Cytochrome P450 (CYP1A2) using HepaRG (AID 2283479);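 on AC50: TaqMan qRT-PCR transcript level normalized to ACTB GAPDH and POLR2A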
Outline: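 CYP1A2 transcript measured by TaqMan qRT-PCR against three housekeeping genes after 48-hour chemical exposure of HepaRG cells. Eight-point half-log series topping at 100 uM in 0.5% DMSO, duplicates; gain or loss fitted relative to vehicle.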

[3] = read-out: cysteine-aspartic acid protease (CASP8), CASP8 (gene 841); assay: LTEA_HepaRG_CASP8: Life Technologies and Expression Analysis (LTEA) Assay for cysteine-aspartic acid protease (CASP8) using HepaRG (AID 2283480)
Outline: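 Concentration-response in duplicate up to 100 uM (half-log steps, 0.5% DMSO) on differentiated HepaRG cultures for 48 h. Expression change of CASP8 mRNA is determined by TaqMan qRT-PCR with housekeeping-gene normalization.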

[4] = read-out: Cytochrome P450 (CYP2B6), CYP2B6 (gene 1555); assay: LTEA_HepaRG_CYP2B6: Life Technologies and Expression Analysis (LTEA) Assay for Cytochrome P450 (CYP2B6) using HepaRG (AID 2283481)
Outline: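 CYP2B6 transcript level quantified by qRT-PCR against three housekeeping genes, fitted bidirectionally relative to DMSO. HepaRG cultures received chemicals for 48 h, 8-point half-log series from 100 uM in 0.5% DMSO, duplicate wells, serum-free induction medium.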

[5] = read-out: Cytochrome P450 2C19 (Homo sapiens) (UniProt P33261); assay: LTEA_HepaRG_CYP2C19: Life Technologies and Expression Analysis (LTEA) Assay for CYP2C19 using HepaRG (AID 2283482)
Outline: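 CYP2C19 transcript levels by qRT-PCR, normalized to three housekeeping genes, in HepaRG cells after 48 h chemical exposure. Eight-point half-log series topping at 100 uM, 0.5% DMSO vehicle. Increases and decreases both fitted against DMSO.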

[6] = read-out: CYP2C8 (gene 1558); assay: LTEA_HepaRG_CYP2C8: Life Technologies and Expression Analysis (LTEA) Assay for CYP2C8 using HepaRG (AID 2283483)
Outline: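 This is a transcriptional endpoint in HepaRG cultures: 48 h exposure, highest concentration 100 uM. CYP2C8 mRNA is quantified by TaqMan qRT-PCR.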

[7] = read-out: CYP2C9 (gene 1559); assay: LTEA_HepaRG_CYP2C9: Life Technologies and Expression Analysis (LTEA) Assay for CYP2C9 using HepaRG (AID 2283484)
Outline: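 Eight-point concentration-response (highest 100 uM, half-log dilutions) in HepaRG cells for 48 h; CYP2C9 expression by qRT-PCR normalized to ACTB, GAPDH, POLR2A. Bidirectional fit, DMSO baseline.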

[8] = read-out: CYP2E1 (gene 1571); assay: LTEA_HepaRG_CYP2E1: Life Technologies and Expression Analysis (LTEA) Assay for CYP2E1 using HepaRG (AID 2283485)
Outline: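 CYP2E1 transcript measured by Fluidigm qRT-PCR against three housekeeping genes in human HepaRG cells treated 48 h (top 100 uM, half-log steps, 0.5% DMSO vehicle). Gain or loss fitted relative to DMSO baseline.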

[9] = read-out: CYP4A11 (gene 1579); assay: LTEA_HepaRG_CYP4A11: Life Technologies and Expression Analysis (LTEA) Assay for CYP4A11 using HepaRG (AID 2283486)
Outline: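 Readout is CYP4A11 transcript level by qRT-PCR, normalized to three housekeeping genes and fitted bidirectionally against 0.5% DMSO. Human HepaRG cells were treated 48 h, in duplicate, with an 8-point half-log series topping at 100 uM.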

[10] = read-out: Cytochrome P450 3A4 (Homo sapiens) (UniProt P08684); assay: LTEA_HepaRG_CYP3A4: Life Technologies and Expression Analysis (LTEA) Assay for CYP3A4 using HepaRG (AID 2283487)
Outline: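 In a human hepatic line (HepaRG), duplicate wells were treated 48 h with up to 100 uM chemical in half-log dilutions. Endpoint: CYP3A4 mRNA induction or loss relative to 0.5% DMSO vehicle, by qRT-PCR.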

Measured: AC50

Cytochrome P450 3A4 (Homo sapiens), sequence (P08684 whole entry, looked up): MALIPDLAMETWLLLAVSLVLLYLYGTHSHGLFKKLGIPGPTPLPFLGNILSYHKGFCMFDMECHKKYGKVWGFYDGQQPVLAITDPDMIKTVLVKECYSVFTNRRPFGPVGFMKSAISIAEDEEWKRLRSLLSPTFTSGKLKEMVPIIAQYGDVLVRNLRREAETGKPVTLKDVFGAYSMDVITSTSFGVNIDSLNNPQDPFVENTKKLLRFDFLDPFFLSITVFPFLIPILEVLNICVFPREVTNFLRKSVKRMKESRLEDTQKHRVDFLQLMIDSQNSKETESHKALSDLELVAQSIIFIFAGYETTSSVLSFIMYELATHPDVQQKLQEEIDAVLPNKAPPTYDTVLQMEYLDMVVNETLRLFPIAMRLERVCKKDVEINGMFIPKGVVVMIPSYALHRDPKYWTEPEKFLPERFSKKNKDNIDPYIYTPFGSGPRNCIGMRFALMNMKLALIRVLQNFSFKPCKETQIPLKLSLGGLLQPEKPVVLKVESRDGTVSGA
Cytochrome P450 2C19 (Homo sapiens), sequence (P33261 whole entry, looked up): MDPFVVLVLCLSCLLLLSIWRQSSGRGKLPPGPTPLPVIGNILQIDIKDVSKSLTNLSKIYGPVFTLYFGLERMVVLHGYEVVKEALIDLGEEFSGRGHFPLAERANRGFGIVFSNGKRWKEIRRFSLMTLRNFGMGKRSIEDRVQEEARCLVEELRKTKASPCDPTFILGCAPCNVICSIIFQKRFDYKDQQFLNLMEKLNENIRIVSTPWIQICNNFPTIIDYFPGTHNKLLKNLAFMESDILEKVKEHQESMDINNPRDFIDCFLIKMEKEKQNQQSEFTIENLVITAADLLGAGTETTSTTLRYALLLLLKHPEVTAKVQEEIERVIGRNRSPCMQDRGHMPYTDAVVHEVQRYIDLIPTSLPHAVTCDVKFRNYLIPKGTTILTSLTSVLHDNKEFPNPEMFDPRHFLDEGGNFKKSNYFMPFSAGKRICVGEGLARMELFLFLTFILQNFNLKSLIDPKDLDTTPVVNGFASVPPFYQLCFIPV

CCc1ccc(O)c(C(C)(C)C)c1
inactive: all assays above

NC(=O)N1c2ccccc2C=Cc2ccccc21
active: [4] 5.83 µM | [5] 15.9 µM | [8] 41.8 µM
not listed: [10]
inactive: all other assays above

OC[C@H]1O[C@@H]2O[C@H]3[C@H](O)[C@@H](O)[C@@H](O[C@H]4[C@H](O)[C@@H](O)[C@@H](O[C@H]5[C@H](O)[C@@H](O)[C@@H](O[C@H]6[C@H](O)[C@@H](O)[C@@H](O[C@H]7[C@H](O)[C@@H](O)[C@@H](O[C@H]1[C@H](O)[C@H]2O)O[C@@H]7CO)O[C@@H]6CO)O[C@@H]5CO)O[C@@H]4CO)O[C@@H]3CO
not listed: [10]
inactive: all other assays above

COS(C)(=O)=O
inactive: all assays above

CCOC(N)=O
inactive: all assays above

CCCCCCOC(=O)CC(CC(=O)OCCCCCC)(OC(=O)CCC)C(=O)OCCCCCC
active: [4] 12.3 µM | [10] 17.7 µM
inactive: all other assays above

CCOc1ccc2[nH]cc(C(=O)NCc3ccccc3)c(=O)c2n1
active: [2] 32 µM | [8] 63 µM | [9] 76.5 µM | [10] 29.2 µM
inactive: all other assays above

CC(C)CCCCCCOC(=O)C1CCCCC1C(=O)OCCCCCCC(C)C (stereo not given)
active: [2] 50 µM | [3] 0.00316 µM
inactive: all other assays above

c1ccc2cc3ccccc3cc2c1
active: [2] 18.7 µM | [4] 13.2 µM | [8] 50 µM
inactive: all other assays above

C=CCc1cc(S(=O)(=O)c2ccc(O)c(CC=C)c2)ccc1O
inactive: [1] | [3]
active: [2] 8.77 µM | [4] 80.6 µM | [5] 95.4 µM | [6] 97.2 µM | [7] 93 µM | [8] 86.3 µM | [9] 94.4 µM | [10] 80.4 µM

C=CN1CCCC1=O
inactive: all assays above

OCc1ccccc1
inactive: all assays above

CCn1nc(C)c2c1C(=O)NCC(c1ccc(O)cc1)=N2
active: [2] 34.1 µM | [4] 32.9 µM | [9] 27.9 µM | [10] 29.9 µM
inactive: all other assays above

NNC(=O)c1ccncc1
active: [4] 10.4 µM
inactive: all other assays above

CCCCCCCCCCCCCCO
active: [2] 50 µM
inactive: all other assays above

c1ccc(C(O[C@@H]2CCCN(CCc3ccc4c(c3)OCO4)C2)c2ccccc2)cc1
active: [2] 12.2 µM | [3] 78.6 µM | [4] 72 µM | [5] 79 µM | [6] 77.1 µM | [7] 85.2 µM | [8] 50 µM | [9] 59.7 µM
inactive: [1]

CCCCOC(=O)c1ccccc1
active: [4] 50 µM
inactive: all other assays above

COCc1nnc(-c2ccc[n+]([O-])c2)n1-c1c(Cl)c(Cl)cc2[nH]c(=O)c(=O)[nH]c12
active: [4] 14.6 µM
inactive: all other assays above

CCCCCCCCN(C)C
inactive: all assays above

O=C(O)c1cccc(C(=O)O)c1
active: [2] 82.6 µM
inactive: all other assays above

NC(=O)NN=Cc1ccc([N+](=O)[O-])o1
active: [1] 456 nM | [2] 0.377 µM | [8] 19 µM
inactive: all other assays above

CCCCCCCCCC
active: [2] 50 µM
inactive: all other assays above

O=S(=O)(O)c1ccc(N=Nc2c(O)ccc3cc(S(=O)(=O)O)ccc23)cc1
active: [2] 50 µM | [4] 22.9 µM
inactive: all other assays above

OCCNCCO
active: [4] 50 µM | [5] 50 µM | [7] 50 µM | [8] 45 µM
inactive: all other assays above

OC(Cn1cncn1)(Cn1cncn1)c1ccc(F)cc1F
active: [4] 27.1 µM
inactive: all other assays above

CCN(CC)C(=S)SSC(=S)N(CC)CC
active: [2] 75.2 µM | [4] 16.8 µM
inactive: all other assays above

O=c1[nH]cnc2c1ncn2[C@H]1CC[C@@H](CO)O1
inactive: all assays above

CC(=O)c1ccccc1
inactive: all assays above

Cc1ncc([C@@H](CCCCCCc2ccc3c(n2)NCCC3)CC(=O)O)cn1
active: [8] 50 µM | [9] 15.7 µM | [10] 31 µM
inactive: all other assays above

CCc1cccc(CC)c1N
active: [2] 50 µM | [4] 6.35 µM
inactive: all other assays above

OC(CCl)CCl
inactive: all assays above

CC(C)C(=O)Nc1ccc([N+](=O)[O-])c(C(F)(F)F)c1
inactive: [1] | [3]
active: [2] 14.9 µM | [4] 63.2 µM | [5] 77.3 µM | [6] 15.8 µM | [7] 66 µM | [8] 43.9 µM | [9] 50.4 µM

CC1(C)C(=O)N(Cl)C(=O)N1Cl
active: [2] 50 µM
inactive: all other assays above

O=C1CN(N=Cc2ccc([N+](=O)[O-])o2)C(=O)N1
active: [4] 50 µM | [6] 50 µM | [8] 52.7 µM | [9] 45.7 µM
not listed: [10]
inactive: all other assays above
